Measured values from PubChem BioAssay (Tox21).
“And” between values parts separate entries of the source, which are not always exact repeats. Equal entries are not always repeated. Results filed as inconclusive are left out. Where a call stands in place of a potency, no number is given. Some compounds were tested as several samples or in several runs, with calls that do not always agree. The source made the active and inactive calls. The call rests on the fitted dose curve; in most records, active means well fitted curve in the direction sought with a large enough effect in the repeat runs; inconclusive means weak or mixed curves; inactive means no such curve, though single readings can be large; an effect the other way counts as inactive or inconclusive.

Assays:
[1] = Caspase-3/7 induction in CHO-K1 cells by small molecules, qHTS cell viability counter screen (AID 1346979); further: nearly all actives have a fitted effect of over 35% in size
In short: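 Cells (CHO-K1, wild type) are plated at 1,500 per well and incubated 5hr. Test compounds in DMSO are then pinned in, followed by 16hr at 37C and 5% CO2. Viability is read by CellTiter-Fluor fluorescence after 1hr.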

[2] = Caspase-3/7 induction in CHO-K1 cells by small molecules, qHTS assay (AID 1346980); further: nearly all actives have a fitted effect of over 15% in size
In short: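 Wild-type cells were seeded at 1,500 per well and settled 5 hr at 37 C, 5% CO2, then exposed to DMSO-dissolved compounds for 17 hr. Caspase-Glo 3/7 reagent was added, and luminescence was read after 30min at room temperature.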

[3] = Caspase-3/7 induction in HepG2 cells by small molecules, qHTS cell viability counter screen (AID 1346981); further: nearly all actives have a fitted effect of over 30% in size
In short: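 HepG2, WT, 2,000 cells/well; 5 hr pre-incubation 37 C/5% CO2; compound pin-transferred from DMSO; 16 hr exposure; CellTiter-Fluor, 1 hr; fluorescence read.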

[4] = target: Nuclear receptor subfamily 1 group I member 2 (Homo sapiens) (UniProt O75469); test: Human pregnane X receptor (PXR) small molecule agonists, qHTS assay (AID 1346982); further: nearly all actives have a fitted effect of over 35% in size
In short: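 Luciferase signal from ONE-Glo (30 min, room temperature) measured activation of hPXR-driven CYP3A4 reporter expression in PXR-Luc HepG2 cells treated with compounds for 24 hr at 37 C.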

[5] = target: Cytochrome P450 2D6 (Homo sapiens) (UniProt P10635); test: Cytochrome P450 Family 2 Subfamily D Member 6 (CYP2D6) small molecule antagonists: luciferase reporter qHTS assay (AID 1671196); further: nearly all actives have a fitted effect of over 50% in size
In short: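 Read-out is luminescence from luciferin formed by CYP2D6 turnover of a proluciferin substrate, recorded as relative luminescence units. Reactions ran 1 h at room temperature after NADPH regeneration solution was added.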

[6] = target: Cytochrome P450 2C19 (Homo sapiens) (UniProt P33261); test: Cytochrome P450 Family 2 Subfamily C Member 19 (CYP2C19) small molecule antagonists: luciferase reporter qHTS assay (AID 1671197); further: nearly all actives have a fitted effect of over 65% in size
In short: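 P450-Glo CYP2C19 screening system; proluciferin substrate; DMSO compound stocks; 10 min RT preincubation; NADPH regeneration, 1 h at 37C; luciferin detection reagent, 20 min RT; luminescence as RLU.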

[7] = target: Cytochrome P450 1A2 (Homo sapiens) (UniProt P05177); test: Cytochrome P450 Family 1 Subfamily A Member 2 (CYP1A2) small molecule antagonists: luciferase reporter qHTS assay (AID 1671199); further: nearly all actives have a fitted effect of over 50% in size
In short: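 P450-Glo CYP1A2, 1536-well qHTS: enzyme/proluciferin substrate + cpd (DMSO), 10 min RT; NADPH regen, 1 h RT; detection reagent, 20 min; luminescence, RLU.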

[8] = target: Voltage-gated inwardly rectifying potassium channel KCNH2 (Homo sapiens) (UniProt Q12809); test: Human Ether-a-go-go-Related Gene (hERG) channel small molecule antagonists: fluorescence cell-based qHTS assay (AID 1671200); further: nearly all actives have a fitted effect of over 50% in size
In short: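 Channel function was assessed by thallium flux. Cells seeded the previous day and kept at 37 C took up FluxOR II dye over 1 h in the dark at room temperature, then sat another 10 min before stimulation.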

[9] = target: Cytochrome P450 3A4 (Homo sapiens) (UniProt P08684); test: Cytochrome P450 Family 3 Subfamily A Member 4 (CYP3A4) small molecule antagonists: luciferase reporter qHTS assay (AID 1671201); further: nearly all actives have a fitted effect of over 50% in size
In short: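 Compounds in DMSO were pin-transferred onto CYP3A4 enzyme-substrate mix and held 10 min at room temperature. NADPH regenerating solution started the reaction for 1 h; luciferin detection reagent stopped it, and luminescence was read after 20 min.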

[10] = target: Cytochrome P450 2C9 (Homo sapiens) (UniProt P11712); test: Cytochrome P450 Family 2 Subfamily C Member 9 (CYP2C9) small molecule antagonists: luciferase reporter qHTS assay (AID 1671198); further: nearly all actives have a fitted effect of over 50% in size
In short: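 CYP2C9 activity was measured with a P450-Glo proluciferin substrate. Enzyme–substrate mix was held with compound for 10 min at room temperature, then NADPH regeneration solution was added for 1 h at 37C. Luciferin product was read as luminescence.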
Potency means the concentration at half of the fitted maximal effect.

Cytochrome P450 2C9 (Homo sapiens), sequence (P11712 whole entry, looked up): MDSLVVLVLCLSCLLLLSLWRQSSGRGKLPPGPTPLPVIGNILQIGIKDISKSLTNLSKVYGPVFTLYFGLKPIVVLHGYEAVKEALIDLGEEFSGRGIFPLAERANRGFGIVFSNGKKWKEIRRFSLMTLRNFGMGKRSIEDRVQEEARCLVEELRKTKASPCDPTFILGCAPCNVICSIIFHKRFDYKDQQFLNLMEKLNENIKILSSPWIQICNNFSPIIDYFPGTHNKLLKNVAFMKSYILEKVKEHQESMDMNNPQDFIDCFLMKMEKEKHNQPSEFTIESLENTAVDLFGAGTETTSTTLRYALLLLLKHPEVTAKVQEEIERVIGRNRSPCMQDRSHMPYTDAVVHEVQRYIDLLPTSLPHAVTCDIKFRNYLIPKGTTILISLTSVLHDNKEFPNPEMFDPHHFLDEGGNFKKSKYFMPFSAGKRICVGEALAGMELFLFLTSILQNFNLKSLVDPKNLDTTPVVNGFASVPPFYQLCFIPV
Nuclear receptor subfamily 1 group I member 2 (Homo sapiens), sequence (O75469 whole entry, looked up): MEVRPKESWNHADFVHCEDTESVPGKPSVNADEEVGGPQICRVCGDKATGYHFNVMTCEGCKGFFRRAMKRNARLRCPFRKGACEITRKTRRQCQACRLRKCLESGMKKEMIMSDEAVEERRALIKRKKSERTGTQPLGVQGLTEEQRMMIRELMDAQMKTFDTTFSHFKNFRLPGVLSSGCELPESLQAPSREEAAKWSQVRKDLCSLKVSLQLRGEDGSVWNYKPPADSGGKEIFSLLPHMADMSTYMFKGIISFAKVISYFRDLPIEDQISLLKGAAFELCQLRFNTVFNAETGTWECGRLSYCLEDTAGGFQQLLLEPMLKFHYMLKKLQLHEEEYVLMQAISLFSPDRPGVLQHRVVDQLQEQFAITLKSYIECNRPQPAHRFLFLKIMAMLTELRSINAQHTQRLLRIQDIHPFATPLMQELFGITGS
Cytochrome P450 2C19 (Homo sapiens), sequence (P33261 whole entry, looked up): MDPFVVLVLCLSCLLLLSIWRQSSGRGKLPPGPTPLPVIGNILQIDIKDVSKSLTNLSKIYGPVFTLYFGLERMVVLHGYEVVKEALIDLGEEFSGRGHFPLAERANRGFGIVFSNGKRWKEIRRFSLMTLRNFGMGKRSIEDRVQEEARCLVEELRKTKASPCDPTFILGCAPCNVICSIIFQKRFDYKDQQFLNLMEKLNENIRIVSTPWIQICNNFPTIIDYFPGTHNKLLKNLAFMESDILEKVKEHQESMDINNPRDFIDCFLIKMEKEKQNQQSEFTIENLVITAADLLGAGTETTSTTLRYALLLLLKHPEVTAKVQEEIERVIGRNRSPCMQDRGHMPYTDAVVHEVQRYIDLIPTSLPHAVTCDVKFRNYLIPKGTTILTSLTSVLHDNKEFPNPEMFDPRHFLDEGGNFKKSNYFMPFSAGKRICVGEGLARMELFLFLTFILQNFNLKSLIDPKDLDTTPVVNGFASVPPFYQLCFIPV
Voltage-gated inwardly rectifying potassium channel KCNH2 (Homo sapiens), sequence (Q12809 whole entry, looked up): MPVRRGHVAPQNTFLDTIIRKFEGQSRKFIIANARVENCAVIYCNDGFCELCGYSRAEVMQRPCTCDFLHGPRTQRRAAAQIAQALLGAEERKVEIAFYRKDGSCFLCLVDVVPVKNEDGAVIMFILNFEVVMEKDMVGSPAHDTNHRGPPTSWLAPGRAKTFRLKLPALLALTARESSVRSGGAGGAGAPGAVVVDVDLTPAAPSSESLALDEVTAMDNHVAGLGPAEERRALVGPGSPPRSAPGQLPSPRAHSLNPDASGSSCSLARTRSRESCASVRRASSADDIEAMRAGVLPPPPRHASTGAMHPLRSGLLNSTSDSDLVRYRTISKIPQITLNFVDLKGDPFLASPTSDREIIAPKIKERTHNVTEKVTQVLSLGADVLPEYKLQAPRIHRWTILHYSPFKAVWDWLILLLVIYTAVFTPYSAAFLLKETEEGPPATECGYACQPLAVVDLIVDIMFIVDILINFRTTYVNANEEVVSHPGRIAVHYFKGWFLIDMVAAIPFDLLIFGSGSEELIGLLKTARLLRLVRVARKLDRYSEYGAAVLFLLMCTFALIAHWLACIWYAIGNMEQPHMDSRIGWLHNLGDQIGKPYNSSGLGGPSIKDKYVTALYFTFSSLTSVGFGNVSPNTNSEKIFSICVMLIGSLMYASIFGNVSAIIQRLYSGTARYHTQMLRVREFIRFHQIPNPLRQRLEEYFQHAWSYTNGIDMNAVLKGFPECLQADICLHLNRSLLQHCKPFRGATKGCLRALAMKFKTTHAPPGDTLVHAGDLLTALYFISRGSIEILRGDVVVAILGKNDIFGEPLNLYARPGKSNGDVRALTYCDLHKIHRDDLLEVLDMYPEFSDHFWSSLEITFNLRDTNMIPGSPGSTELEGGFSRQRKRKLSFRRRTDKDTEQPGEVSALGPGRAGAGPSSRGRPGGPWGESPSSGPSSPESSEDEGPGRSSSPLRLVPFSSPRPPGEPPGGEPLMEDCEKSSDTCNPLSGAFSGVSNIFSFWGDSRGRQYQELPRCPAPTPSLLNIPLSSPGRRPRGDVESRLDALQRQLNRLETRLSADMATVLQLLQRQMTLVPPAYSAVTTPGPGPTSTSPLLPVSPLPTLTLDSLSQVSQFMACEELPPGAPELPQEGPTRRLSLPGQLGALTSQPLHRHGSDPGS
Cytochrome P450 2D6 (Homo sapiens), sequence (P10635 whole entry, looked up): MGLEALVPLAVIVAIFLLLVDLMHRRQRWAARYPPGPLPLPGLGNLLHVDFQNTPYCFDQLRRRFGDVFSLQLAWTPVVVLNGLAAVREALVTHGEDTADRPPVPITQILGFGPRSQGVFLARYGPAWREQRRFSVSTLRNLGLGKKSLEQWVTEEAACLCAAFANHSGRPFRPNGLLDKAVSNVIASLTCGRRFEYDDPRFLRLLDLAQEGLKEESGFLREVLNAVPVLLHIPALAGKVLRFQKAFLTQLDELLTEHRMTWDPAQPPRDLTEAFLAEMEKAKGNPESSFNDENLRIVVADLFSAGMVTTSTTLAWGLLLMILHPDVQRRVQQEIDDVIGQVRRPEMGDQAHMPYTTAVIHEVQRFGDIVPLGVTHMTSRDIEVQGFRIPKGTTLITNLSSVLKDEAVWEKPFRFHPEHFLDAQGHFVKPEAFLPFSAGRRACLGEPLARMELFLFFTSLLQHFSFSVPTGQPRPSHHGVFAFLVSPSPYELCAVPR
Cytochrome P450 3A4 (Homo sapiens), sequence (P08684 whole entry, looked up): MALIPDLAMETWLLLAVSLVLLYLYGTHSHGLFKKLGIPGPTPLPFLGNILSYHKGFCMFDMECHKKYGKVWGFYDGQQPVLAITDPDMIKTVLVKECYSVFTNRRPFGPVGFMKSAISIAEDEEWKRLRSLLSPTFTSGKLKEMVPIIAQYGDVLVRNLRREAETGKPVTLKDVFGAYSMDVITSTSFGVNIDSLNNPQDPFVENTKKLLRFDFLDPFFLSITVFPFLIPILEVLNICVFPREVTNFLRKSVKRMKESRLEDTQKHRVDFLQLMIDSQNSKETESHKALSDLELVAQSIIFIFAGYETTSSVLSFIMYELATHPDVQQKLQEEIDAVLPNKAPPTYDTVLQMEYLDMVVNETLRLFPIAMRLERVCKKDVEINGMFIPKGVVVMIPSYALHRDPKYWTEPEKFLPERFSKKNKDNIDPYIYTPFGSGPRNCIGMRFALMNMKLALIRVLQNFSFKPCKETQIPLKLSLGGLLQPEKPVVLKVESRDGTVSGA
Cytochrome P450 1A2 (Homo sapiens), sequence (P05177 whole entry, looked up): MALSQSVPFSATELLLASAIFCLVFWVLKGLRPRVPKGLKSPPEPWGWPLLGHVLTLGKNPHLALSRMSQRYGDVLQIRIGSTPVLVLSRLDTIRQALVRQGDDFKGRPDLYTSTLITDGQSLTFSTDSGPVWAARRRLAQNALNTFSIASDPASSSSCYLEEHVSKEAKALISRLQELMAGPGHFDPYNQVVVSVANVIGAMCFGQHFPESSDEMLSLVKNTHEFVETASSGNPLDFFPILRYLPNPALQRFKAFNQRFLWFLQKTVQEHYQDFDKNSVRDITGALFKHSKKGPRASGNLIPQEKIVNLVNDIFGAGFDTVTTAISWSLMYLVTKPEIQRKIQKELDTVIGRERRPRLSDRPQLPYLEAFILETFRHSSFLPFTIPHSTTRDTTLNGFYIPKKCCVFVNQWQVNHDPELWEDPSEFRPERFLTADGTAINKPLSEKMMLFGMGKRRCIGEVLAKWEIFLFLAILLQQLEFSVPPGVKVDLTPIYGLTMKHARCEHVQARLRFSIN

Row | SMILES | Potency [1] | Potency [2] | Potency [3] | Potency [4] | Potency [5] | Potency [6] | Potency [7] | Potency [8] | Potency [9] | Potency [10]
1 | COC(=O)c1cccc(C(=O)OC)c1 | inactive | inactive | inactive | inactive | inactive | inactive | 12.4 µM (active) and 11.2 µM (active) | inactive | inactive | –
2 | Clc1ccc2c(c1)C(N1CCNCC1)=Nc1ccccc1O2 | inactive | inactive | inactive | inactive | 3.99 µM (active) and 3.09 µM (active) | 63.3 µM (active) and inactive | – | 43.6 µM (active) and 19 µM (active) | 7.96 µM (active) and 4.9 µM (active) | 17.8 µM (active) and inactive
3 | O=C(Oc1ccccc1)c1ccccc1O | inactive | inactive | inactive | inactive | inactive | inactive | 35.7 µM (active) and 35.6 µM (active) and 28.8 µM (active) | inactive | inactive | 35.6 µM (active) and 24.5 µM (active)
4 | c1cc(C(c2ccc(OCC3CO3)cc2)C(c2ccc(OCC3CO3)cc2)c2ccc(OCC3CO3)cc2)ccc1OCC1CO1 (configuration not stated) | inactive | 28.3 µM (active) | inactive | 40 µM (active) and 7.69 µM (active) | 46.5 µM (active) and inactive | 104 µM (active) and 56.4 µM (active) | inactive | inactive | inactive | 10.4 µM (active) and 22.4 µM (active)
5 | CC(C)(O)CCC(C)(C)O | inactive | inactive | inactive | inactive | inactive | inactive | inactive | inactive | inactive | inactive
6 | C=C(C)C1CC=C(C)C(OC(C)=O)C1 (configuration not stated) | inactive | inactive | inactive | inactive | 28.1 µM (active) and inactive | inactive | inactive | inactive | inactive | inactive
7 | C1COC(NC(C2CC2)C2CC2)=N1 | inactive | inactive | inactive | inactive | 15.5 µM (active) | inactive | inactive | inactive | inactive | inactive
8 | Nc1ccc(O)cc1 | 56.6 µM (active) | inactive | 56.6 µM (active) and inactive | inactive | 37 µM (active) | 20.8 µM (active) and 34.7 µM (active) | – | inactive | 37 µM (active) | 26.2 µM (active) and 34.7 µM (active)
9 | Cc1cccc([N+](=O)[O-])c1C(=O)O | inactive | inactive | inactive | inactive | 63.4 µM (active) | inactive | – | inactive | inactive | inactive
10 | COC(=O)/C=C/c1ccccc1 | inactive | inactive | inactive | inactive | 35.6 µM (active) and inactive | inactive | 15.9 µM (active) and 28.3 µM (active) | inactive | inactive | –
11 | Cc1scc2c1N(C(=O)CN1CCN(C)CC1)c1ccccc1NC2=O | inactive | inactive | inactive | inactive | inactive | inactive | inactive | inactive | – | –
12 | CC1COC(=O)O1 (configuration not stated) | inactive | inactive | inactive | inactive | inactive | inactive | inactive | inactive | inactive | –
13 | C#CC(C)(CC)OC(=O)c1ccccc1C(=O)O (configuration not stated) | inactive | inactive | inactive | inactive | inactive | inactive | inactive | inactive | inactive | inactive
14 | CCCCOCCOC(=O)c1ccccc1C(=O)OCCOCCCC | inactive | inactive | inactive | 59.8 µM (active) and inactive | 31 µM (active) and 25.2 µM (active) | 3.48 µM (active) and 1.78 µM (active) | 19.6 µM (active) and 15.9 µM (active) | inactive | 12.4 µM (active) and 17.8 µM (active) | 6.95 µM (active) and 7.1 µM (active)
15 | CCn1c2ccccc2c2cc(N)ccc21 | 53.9 µM (active) and inactive and 43.3 µM (active) | inactive | inactive and 30.6 µM (active) | 5.39 µM (active) and 30.6 µM (active) and inactive | 703 nM (active) and 3.99 µM (active) and 10 µM (active) | 4.43 µM (active) and 31.7 µM (active) and 12.6 µM (active) | 626 nM (active) and 2.24 µM (active) and 5.03 µM (active) | inactive | 1.77 µM (active) and 5.64 µM (active) and 31.7 µM (active) | 12.5 µM (active) and 31.7 µM (active) and 28.3 µM (active)
16 | CC(=O)OCCOCCOCCOC(C)=O | inactive | inactive | inactive | inactive | inactive | 78.7 µM (active) and inactive | inactive | inactive | inactive | inactive
